Measurements from PubChem BioAssay (NCATS).
Inconclusive results are not listed. Entries that show only a call come without a potency. Active and inactive are the calls of the source. Calls come from the whole dose curve; as a rule, active = well fitted inhibition curve with a large enough effect; inconclusive = small, poorly fitted or top-dose-only effect; inactive = flat fitted curve, though single readings scatter.

target: Calcium and integrin-binding protein 1 (Homo sapiens) (UniProt Q99828); test: Primary qHTS for Identification of Calcium Integrin Binding Protein 1 (CIB1) Competitor (AID 1508620); conditions: CIB1-GST / FITC-alphaIIb peptide fluorescence polarization; series mostly up to 114 µM;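 note: GST tagged CIB1 binding a fluorescein labelled alphaIIb integrin peptide tracer; top concentration of the series differs between compounds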
Summary of the method: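 CIB1-GST (1 uM final) and compound incubated 15 min at room temperature before adding FITC-alphaIIb peptide tracer (100 nM final). Competition for binding read by fluorescence polarization (ex 480, em 540) after another 15 min at room temperature.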

Calcium and integrin-binding protein 1 (Homo sapiens), sequence (Q99828 whole entry, looked up): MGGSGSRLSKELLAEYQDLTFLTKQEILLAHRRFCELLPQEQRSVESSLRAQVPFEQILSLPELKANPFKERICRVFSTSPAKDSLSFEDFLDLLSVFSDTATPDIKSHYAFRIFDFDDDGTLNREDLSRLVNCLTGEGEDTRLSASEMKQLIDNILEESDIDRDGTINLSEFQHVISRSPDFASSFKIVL

SMILES	Potency
CC(C)(C)OC(=O)Cc1nnc(C(C(=O)OCc2ccccc2)c2ccccc2)o1 (stereo not given)	inactive
COc1ccccc1-c1csc2ncnc(Sc3nnnn3C)c12	inactive
CC(=O)N1CCN(c2ccc(NCc3ccc(-c4cccc(Cl)c4)o3)cc2)CC1	inactive
COc1ccc(S(=O)(=O)Nc2cc(OC)cc3cccnc23)cc1	inactive
Cc1cccc(OC2=NS(=O)(=O)c3ccccc32)c1	inactive
O=C(Cc1ccccc1)Nc1nnc(-c2ccncc2)s1	inactive
CC(=O)NC(c1ccco1)c1cc(Br)c2cccnc2c1O (stereo not given)	inactive
O=C(CSc1ccccc1)Nc1nnc(COc2ccc(Cl)cc2)s1	inactive
COc1cccc(CCN2C(=O)c3ccccc3NC2c2ccc(OC)c(COc3c(C)cc(NC(C)=O)cc3C)c2)c1 (stereo not given)	inactive
O=C1c2ccccc2C(=O)N1c1cccc2ccncc12	inactive
Cc1ccnc(NC(=S)N2CCc3cccc(C(F)(F)F)c3C2)c1	inactive
COc1nccc(-c2nc(Nc3ccc(F)c(F)c3)c3ccccc3n2)c1Cl	inactive
CCOC(=O)C1CCN(C(=O)C2(NC(=O)Nc3ccccc3Cl)CC2)CC1	inactive
COc1cccc(C2c3c(ncn(-c4ccc(C)cc4)c3=N)Oc3ccc4ccccc4c32)c1 (stereo not given)	inactive
O=C1CCc2cc(S(=O)(=O)Nc3ccc(F)c(Cl)c3)ccc2N1	inactive
N#Cc1nc(-c2cccc3ccccc23)oc1N	inactive
COc1ccccc1-c1no[n+]([O-])c1C#N	inactive
O=S(=O)(c1ccc2c(c1)OCCO2)N1C[C@@H]2C[C@H]1CN2S(=O)(=O)c1c(F)cccc1F	inactive
CC(Nc1nc(-c2ccccc2C(F)(F)F)nc2ccccc12)c1ccc(-c2ccncc2)cc1 (stereo not given)	inactive
O=C(O)c1c(-c2ccccc2)no[n+]1[O-]	inactive

SMILES	Potency
Cc1csc(CN(C)c2ncnc3ccc(-c4ccc5c(c4)OCO5)cc23)n1	inactive
COc1cccc(Nc2nc(C#N)nc(NC3CCCC3)n2)c1	inactive
O=C(NCCc1nc2ccccc2n1CCOc1cccc(Br)c1)C1CCCCC1	inactive
CNC(=O)C1CCN(c2nc(-c3ccc(Br)cc3)cs2)CC1	inactive
CNc1oc(-c2cccc3c2OC(F)(F)O3)nc1C#N	inactive
Oc1ccc(CNc2cccc(F)c2)c2cccnc12	inactive
O=S(=O)(c1ccc2c(c1)OCCO2)N1CCN(S(=O)(=O)c2cc(F)c(F)cc2F)CC1	inactive
O=C(COC(=O)CNC(=O)C1CCCCC1)Nc1cc(C(F)(F)F)ccc1Cl	inactive
Cc1ccc(NS(=O)(=O)c2cccc(C(=O)O)c2)cc1C	inactive
O=C(Oc1cccnc1)c1cccs1	inactive
O=C(O)CN1C(=O)N/C(=C\c2cccn2-c2ccc(P(=O)(O)O)cc2)C1=O	inactive
O=C(OCC#CCSc1nnc(-c2cccc3ccccc23)o1)C1CCC1	inactive
N#CN1CCC(NS(=O)(=O)c2ccc(F)cc2)C1 (stereo not given)	inactive
COC(=O)c1ccc(-c2c(NC(C)=O)sc3c2CCNC3)cc1	inactive
CC(=O)c1ccc(NC(=O)Nc2nnc(-c3ccncc3)s2)cc1	inactive
Cc1cc2c(s1)c1cnn(Cc3ccc(F)c(F)c3)c(=O)c1n2C	inactive
CCCCNC(=S)NCCCc1cnc[nH]1	inactive
FC(F)(F)c1ccccc1-c1nc(NCc2ccc(-c3cccnc3)cc2)c2ccccc2n1	inactive
COc1ccc([S+](=O)([O-])Nc2ccc(-c3nc4ccccc4[nH]3)cc2)cc1OC	inactive
C#CCOc1ccc(C(C)=O)cc1-c1nnc2n1N=C(c1ccc(OC)c(O[C@@H]3CCOC3)c1)CS2	inactive
